# gsp antagonist: antagonizes gsp, the McCune-Albright syndrome mutation. gsp-mutant cells, cAMP HTRF, 30 min. Potency, µM (titrated, usually from 76.9 µM), for the others: at the top dose activity change, negative = inhibition, usual class: inhibitors. actives 0.4% (n = 340,000). AID 624288; calls by dose curve; cell line not stated here;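 also: intracellular cAMP measured with PDE inhibitor Ro 20-1724 present during compound exposure; potency is read from the fitted curve at half-maximal effect; % is scaled to controls: 0 for no effect and ±100 for the full control effect; nearly all actives have a fitted effect of over 65% in size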
#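 HTRF cAMP measurement after 30 min RT detection following 30 min, 37C compound treatment alongside […] (added as 300 uM solution) in G418-selected cells seeded at 2000/well and grown 16–24 h.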
# pAkt inh: inhibitors of Akt phosphorylation; Neuro2A IGF-stimulated pAkt S473 HTRF, 20 min; active compounds read low; AID 651550; actives 0.32% (n = 360,000); activity change, % for hits at 50 µM; in the data active = activity change below about -80%; inconclusive = mostly about -51% to -80%; also: % is scaled to controls: 0 for no effect and ±100 for the full control effect
#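 Neuro2A cells (4,500/well, DMEM with 0.5% FBS) were treated with compound at a single 50 µM final concentration, stimulated with 6 nM IGF for 20 min at 37 °C, and lysed. Phospho-Akt Ser473 was read by HTRF as 665/615 ratio ×10^4.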
# RXFP1 antagonist: antagonists of human relaxin receptor RXFP1 | HEK293-RXFP1, relaxin-stimulated cAMP HTRF, 30 min; active compounds read low | activity change, negative = inhibition, % at 57.5 µM | actives 0.59% (n = 350,000);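 active = activity change of -60% or lower, but not beyond a set lower limit; inconclusive = change between -60% and -40%, or beyond the set limit; inactive = change above -40%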; also: % is scaled to controls: 0 for no effect and ±100 for the full control effect
# ClpP mod: qHTS Assay for Activators of ClpP. purified B. subtilis ClpP, FRET peptide cleavage, 20 min. Potency, µM (titrated, usually from 57.5 µM), without a hit: at the highest dose activity change, negative = active. actives 1.9% (n = 340,000). AID 651965, 2013; active = well fitted falling curve with a large enough effect; inconclusive = small, poorly fitted or top-dose-only effect; inactive = no such curve, though single readings can be large or run the other way; also: potency is read from the fitted curve at half-maximal effect; the source files actives as falling curves though it sought activators and does not explain the sign; nearly all actives have a fitted effect of over 65% in size
#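 ClpP 10 microg/mL final, pH 8 Tris/KCl buffer with BSA, glycerol, Tween-20; compound pinned in; FRET-FV substrate; RT 20 min; Ex320/Em430; ΔFRET vs ADEP 5.8 microM, DMSO, no enzyme.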
# RXFP1 agonist: activates the human relaxin receptor RXFP1. Q9HBX9. Potency, µM (doses to about 57.5 µM), without a hit: top-dose activation, most hits filed as activators. actives 0.3% (n = 370,000). AID 2676. HEK293T-RXFP1 cAMP TR-FRET, 30 min; response scale: percent of porcine relaxin response, buffer zero; active = well fitted activation curve with a large enough effect; inconclusive = small, poorly fitted or top-dose-only effect; also: potency is read from the fitted curve at half-maximal effect; % is scaled to controls: 0 for no effect and ±100 for the full control effect; nearly all actives have a fitted effect of over 60% in size
#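 cAMP rise read by TR-FRET after 30 min, 37C compound exposure (up to 58 uM) in RXFP1-transfected HEK293 cells with Ro 20174 present. EC50 from Hill-equation fits, with 29 nM porcine relaxin as 100% and buffer as basal.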
# gsp ag: activates gsp, the McCune-Albright syndrome mutation. gsp mutant cells, cAMP HTRF, 30 min. Potency, µM (top dose mostly 76.9 µM), without a hit: top-dose activation (cAMP increase), actives largely listed as activators. actives 0.13% (n = 340,000). AID 624287; active = well fitted activation curve with a large enough effect; inconclusive = small, poorly fitted or top-dose-only effect, or another doubt; inactive = no such curve, though single readings can be large or run the other way; cell line not stated here;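 also: phosphodiesterase inhibitor Ro 20-1724 added with compounds to block cAMP breakdown; potency is read from the fitted curve at half-maximal effect; nearly all actives have a fitted effect of over 60% in size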
#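 Cells stably selected in G418 were plated at 2000/well, grown 16-24 hr, then given compounds in DMSO with the PDE inhibitor […] (300 uM solution added) for 30 min at 37C; cAMP was read by HTRF.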
# Starred values were filed as active, the others as inactive; i = inactive; u = inconclusive; x = no result given; [ ] = dose if it differs, or a comment. Only some compounds are listed: those with a hit (about 2.7% of all), similar ones and a draw of the others.
SMILES,gsp antagonist,pAkt inh,RXFP1 antagonist,ClpP mod,RXFP1 agonist,gsp ag
Cc1cc2ccccc2c(=O)n1CC(=O)NCC1COc2ccccc2O1 (configuration not stated),-8%,i,11,25µM*,6%,-1%
CCN(CC)S(=O)(=O)c1ccc(N2CCCC2)c(NS(=O)(=O)c2ccccc2)c1,1%,i,x,1%,-1%,5%
O=C(O)C1CCC1,x,x,10,x,x,x
COc1cccc(NC(=O)c2cc(CN3C(=O)c4ccccc4C3=O)ccc2OC)c1,-13%,i,x,10µM*,4%,28%
CC(C)(C)NC(=O)c1cccc(NC(=O)Cc2cccs2)c1,9%,i,7,35µM*,-1%,9%[15.4 µM]
CCOc1ccc(C(=O)CCC(=O)N2CCN(c3ncccn3)CC2)cc1,-6%,i,3,0%,0%,18%[15.4 µM]
Cc1ccc(CNC(=O)c2nn(C)c3c2CSc2ccc(C)cc2-3)cc1,x,x,-16,-1%,0%,x
CC(C)(C)c1nnc(N/N=C/c2cc(Br)ccc2O)n(N)c1=O,28µM*,i,-88*,-2%,1%,-6%
COc1cc(NC(=O)c2ccc(-c3nc(CSc4ccccc4)c(C)o3)cc2)cc(OC)c1,x,x,1,14µM*,1%,x
O=C(CCc1nnc2n(Cc3ccc(Cl)cc3)c(=O)c3ccccc3n12)N1CCN(c2ccccn2)CC1,-12%,i,11,-8%,-1%,u
COc1ccc(CNc2oc(-c3ccc(COc4ccc(Cl)cc4)o3)nc2C#N)cc1,x,x,-17,13µM*,3%,x
O=C(/C=C/c1ccc([N+](=O)[O-])cc1)c1ccco1,4%,i,-3,1%,1%,1%
FC(F)(F)c1nc2nncn2c2c1CCCCC2,7%,i,11,32µM*,2%,0%
O=C(CN1C(=O)COc2ccccc21)N1CCc2ccccc21,7%,-107%*,-14,2%,2%,-2%
O=C(Nc1nccs1)[C@@H]1CC=C[C@@H]2CCN(C3CC3)C(=O)[C@@H]21,x,x,x,-1%,x,x
Cc1nn(C)c2c1c(-c1ccccc1)cc(=O)n2Cc1ccc(Br)cc1F,x,x,-7,-3%,3%,x
CCC(C)NC(=O)c1ccc(-n2c(=S)[nH]c3ccccc3c2=O)cc1 (configuration not stated),6%,i,-105*,-1%,4%,-11%[15.4 µM]
CCn1cc(/C=C(\NC(=O)c2ccccc2)C(=O)NCCCn2ccnc2)c2ccccc21,x,i,-3,-2%,x,u
O=c1cc(-c2ccccc2)nc2nc(SCc3ccccc3)[nH]n12,25µM*,i,-3,-8%,1%,-17%
C/C(=N\NC(N)=O)c1c(F)cccc1F,21%,i,-7,32µM*,-1%,7%[15.4 µM]
Cc1cccc(Cc2c(C)nc3c(C(=O)NCc4ccco4)cnn3c2C)c1,-4%,i,u,32µM*,1%,-3%
CC(=O)c1ccc(OCC(O)CN2CCOCC2)cc1 (configuration not stated),9%,i,2,0%,0%,-77%
COC(=O)c1ccc(-c2ccc(C(c3c(C)[nH][nH]c3=O)c3c(C)[nH][nH]c3=O)o2)cc1,-5%,i,-87*,x,-1%,-48%
O=c1c2sc(-c3ccccc3)cc2nc2n1CCCCC2,-6%,i,-22,x,0%,6%[15.4 µM]
COc1ccc(CCn2c(=O)[nH]c3cc(C(=O)N4CCN(c5ccccn5)CC4)ccc3c2=O)cc1OC,2%,i,-11,11µM*,1%,7%[15.4 µM]
CCCn1c(=O)c(Cc2ccccc2)c(O)c2ccccc21,11%,i,-5,28µM*,9%,6%
COc1cc(C(=O)Nc2cccc(-c3nnc(-c4ccco4)o3)c2)ccc1OC(C)=O,-23%,i,-65*,1%,4%,-9%[15.4 µM]
